Results: the supplement of paper PMC6555819

System: VDR:RXRa (NR concentration 270 nM, RXRa partner concentration 90 nM)
Assay: PBM binding z-score (relative to random genomic background probes); higher = stronger binding; sequences stand for … in GC…GCGATTGACAGCGTAGAATGAAGG
Method: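 Protein-binding microarray (Agilent 4x180K custom design, double-stranded 60-nt probes: 5' GC cap, 34-nt variable region, 24-nt constant primer region; full probe sequence given). Purified or IVT nuclear receptor:RXRα heterodimers (3:1 NR:RXRα, mostly 270:90 nM) or homodimers were incubated for 1 h in PBS with 2% milk and no ligand, then detected with Alexa488 antibodies. Fluorescence from o1-orientation probes (~5 replicates averaged) was converted to z-scores against 500 random hg19 background probes. Variable regions are seed direct-repeat (DR0–DR5) sites, all their single-nucleotide variants and half-site ablations.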

Sequence | PBM binding z-score
CCTACTGGGCCATAAGGTCATTGATATCAACGTT | 3.71
CCGACTGGAGCAGAAAGGTTACCATACCATCCGG | 0.564
AATACAGGGTCCCTAGGCCAGAGTAGGTACGAAT | -0.389
GCTGCTAGGCCAACTGATGGTCAGCTAAAGCTCG | -0.87
TTACCAAGGTGAAGGGTCGTTGATGCACGCCTTG | 1.7
CTCGAAAGGTCGTGCTCAGGTGAGTATTCCAAAC | 3.26
CCTTACGGGTCACGAGGTTATGGCACGACGAGCG | 4.99
CCTACTGGACCATTCAGAGGTCATTGATCATATG | 3.95
ATCTCTAGTTAAAGATAGTTCAGTGAATGCAAAT | 1.04
GCTTACGGGTCTAAGGTTATAGCATGAATAGAAT | 1.01
ACTAGCAGGCCAAGTTTGGGTCAATCAAACAAAG | 0.502
TCTATTAGTTGACTAGGGCAACCGAAACAGCGGA | 0.704
CAGCCTAGCTCAGGGCCAGTATAGGAGGAACGTT | -0.907
CTCGAAAGGTCGGTAGAGGTGAGTATACGGATAA | 2.05
ATCTCTAGGTAAAGATAGTTCAGGGAATGCAAAT | 0.786
TCATATAGGTAAACGGTGAAAGTCGGTGTGGTAA | 0.79
CGTCCAACGTCAGAGAGGTCAGTGAATGCCGAGT | 3.23
TAGCCTAGGTCATTCAGGGGACAGTATAGAAAGC | 3.56
TGTTGTAGATCAAGCAGGTTAAGAAAGCCTGAGT | 0.0987
TGAATGAGGTTAAAGATCTGGGAACGTGGCGTCG | 1.31

Sequence | PBM binding z-score
TCGAGTAGGTTAGGGGCATTCAAAATGGCGTCGA | 0.856
GCGACAGGGGCATCAGCAGGTTACCATAACTTAA | 0.517
CCTCGGAGGACAGTAGGTCAGAGCTGTCCGCTTT | -0.11
TCTTCTAGATCAGCAGGTTAAGAAAGCTGGCCAA | 0.175
CCTACCAGGCCAGGGTCACTCAAGCATTTCGCTT | 2.7
TCTCGGAGGACACCAAGGTCAGAGCTTTCCAGAG | 3.36
TTACCAAGGTGAGCTCAGGTCGTTGATCCAACTC | 1.81
GCAGACAGGTGAAACGCAAGTAACTCAGGGTGGC | -0.526
GGAACGAGGACAAGTTGATAGCAGAGTTTGATGG | 0.0641
GCTGGGAGGACAAGGTCAGAGCTTTGTCCGTAGA | 1.4
ATCGAAAGGTCGTGAGTTGAGTATACAGAAAGGC | 3.51
TCATATAGCTAAACAGGTGAAAGTCCGTAAGTTA | 0.43
TCTCGGAGGACACGAAGGTCAGAGGTTTCCAGAG | 2.59
ACTAGCAGGCCAAGGGTTACTCAAGATTAGTCCG | 0.0944
TCAAGCAGGCCAGAGGGTCACTCAAGAGGTACGG | 1.52
TCTTGTAGATCAATAGTGGTTAAGAAAGTGCGCT | 0.673
CCTACTGGGCCACGAAAGCTCATTGATTCAGTGA | -0.828
ACTAGCAGGCCAAGTTTGGGTCACTCACACAAAG | 0.806
CGAACTAGGTCCGAACAGGACAGTGAAGGATGAT | -0.576
CCTTACGGGGCACTGACAGGTTATAGCATTTGGA | -0.341
